What follows are compounds tested on Pseudomonas aeruginosa PA14 wild type (assay: respiration area under curve with compound as sole nitrogen source, 24 h (OmniLog AUC (arbitrary units)); higher = more respiration / better utilisation as nitrogen source).
Protocol: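 Biolog Phenotype MicroArray plates PM6-PM8: each di/tripeptide is the sole nitrogen source (IF-0 medium with succinate/ferric citrate and dye mix A). Tetrazolium reduction was read in the OmniLog every 15 min for 24 h at 37°C and summarised as area under the respiration curve (arbitrary units). The paper counts values below 2000 as no respiration and above 8000 as solid respiration. Replicate datasets are averaged.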

Row | Structure (SMILES) | respiration area under curve
1 | CC(C)C[C@@H](NC(=O)CNC(=O)CN)C(=O)O (plate: PM8) | 5880 (active)
2 | CC(C)C[C@H](NC(=O)CNC(=O)CN)C(=O)O (plate: PM8) | 10400 (active)

— the supplement of paper PMC4206461
